From PubChem BioAssay (EPA / NIEHS)
The source made the active and inactive calls. The calls were made as follows, unless noted: active = hit-call score of the fitted dose curve at least 0.9, where 1 is the maximum; inactive = score below 0.9.

How the values were obtained:
[1] = read-out: Protein phosphatase 2A (PPP2R4), PTPA (gene 5524); test: LTEA_HepaRG_PPP2R4: Life Technologies and Expression Analysis (LTEA) Assay for Protein phosphatase 2A (PPP2R4) using HepaRG (AID 2283522); conditions: mRNA level, 48 h; actives raise or lower the signal
Method in brief: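 Using HepaRG cultures maintained in 0.5% DMSO, chemicals are tested 48 h at up to 100 uM in duplicate. Induction or suppression of PPP2R4 mRNA, measured by qRT-PCR, is fitted bidirectionally against the vehicle baseline.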

[2] = read-out: Phosphatase and tensin (PTEN), PTEN (gene 5728); test: LTEA_HepaRG_PTEN: Life Technologies and Expression Analysis (LTEA) Assay for Phosphatase and tensin (PTEN) using HepaRG (AID 2283523); conditions: mRNA level, 48 h; actives raise or lower the signal
Method in brief: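 HepaRG, 48 h exposure, 8-pt half-log series from 100 uM top, 0.5% DMSO vehicle, duplicates. Readout: Fluidigm qRT-PCR of PTEN transcript; housekeeping normalization (ACTB, GAPDH, POLR2A). Gain or loss fitted relative to DMSO baseline.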

[3] = read-out: solute carrier (SLC22A1), SLC22A1 (gene 6580); test: LTEA_HepaRG_SLC22A1: Life Technologies and Expression Analysis (LTEA) Assay for solute carrier (SLC22A1) using HepaRG (AID 2283524); conditions: mRNA level, 48 h; actives raise or lower the signal;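 as to AC50: differentiated human HepaRG liver cells in serum-free induction medium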
Method in brief: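 qRT-PCR readout (TaqMan, Fluidigm arrays) of SLC22A1 transcript, normalized to three housekeeping genes; bidirectional curve fit relative to 0.5% DMSO vehicle. Differentiated human HepaRG cells, 48 h chemical exposure, top concentration 100 uM, half-log steps, eight points.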

[4] = read-out: Pyruvate Dehydrogenase Kinase 4 (PDK4), PDK4 (gene 5166); test: LTEA_HepaRG_PDK4: Life Technologies and Expression Analysis (LTEA) Assay for Pyruvate Dehydrogenase Kinase 4 (PDK4) using HepaRG (AID 2283525); conditions: mRNA level, 48 h; actives raise or lower the signal
Method in brief: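 HepaRG (human liver line), 48 h chemical exposure, 8-pt half-log CRC top 100 uM, 0.5% DMSO vehicle, duplicates. Readout: TaqMan qRT-PCR of PDK4 mRNA, housekeeping-normalized; gain/loss fit relative to DMSO baseline.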

[5] = read-out: NAD(P)H dehydrogenase [quinone] 1 (NQO1), NQO1 (gene 1728); test: LTEA_HepaRG_NQO1: Life Technologies and Expression Analysis (LTEA) Assay for NAD(P)H dehydrogenase [quinone] 1 (NQO1) using HepaRG (AID 2283526); conditions: mRNA level, 48 h; actives raise or lower the signal
Method in brief: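 In this assay, gene expression is read by qRT-PCR after 48 h exposure of HepaRG cells to eight concentrations (max 100 uM, half-log) in 0.5% DMSO. Each chemical runs in duplicate, and activity is scored relative to vehicle.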

[6] = read-out: Nuclear factor erythroid 2-related factor 2 (Homo sapiens) (UniProt Q16236); test: LTEA_HepaRG_NFE2L2: Life Technologies and Expression Analysis (LTEA) Assay for Nuclear factor erythroid 2-related factor 2 (NFE2L2) Transcription Factor using HepaRG (AID 2283527); conditions: mRNA level, 48 h; actives raise or lower the signal;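 also: TaqMan qRT-PCR transcript level normalised to ACTB GAPDH and POLR2A housekeeping genes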
Method in brief: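 HepaRG, 48 h dosing, 8-pt half-log series from 100 uM in 0.5% DMSO, duplicates. Read-out: NFE2L2 mRNA by qRT-PCR (ACTB/GAPDH/POLR2A normalization). Bidirectional curve fit vs DMSO baseline.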

[7] = read-out: succinate dehydrogenase complex iron sulfur subunit B (SDHB), SDHB (gene 6390); test: LTEA_HepaRG_SDHB: Life Technologies and Expression Analysis (LTEA) Assay for succinate dehydrogenase complex iron sulfur subunit B (SDHB) using HepaRG (AID 2283528); conditions: mRNA level, 48 h; actives raise or lower the signal
Method in brief: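 A human HepaRG culture in serum-free induction medium received test chemicals for 48 h over an eight-point range capped at 100 uM. SDHB expression change was quantified by qRT-PCR.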

[8] = read-out: Signal transducer and activator of transcription 3 (Homo sapiens) (UniProt P40763); test: LTEA_HepaRG_STAT3: Life Technologies and Expression Analysis (LTEA) Assay for Signal transducer and activator of transcription (STAT3) using HepaRG (AID 2283529); conditions: mRNA level, 48 h; actives raise or lower the signal
Method in brief: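 HepaRG, 48 h exposure, 8-pt half-log series (top 100 uM), 0.5% DMSO vehicle, duplicates. Readout: STAT3 transcript by Fluidigm qRT-PCR, housekeeping-normalized; bidirectional fit vs DMSO baseline.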

[9] = read-out: solute carrier (SLCO1B1), SLCO1B1 (gene 10599); test: LTEA_HepaRG_SLCO1B1: Life Technologies and Expression Analysis (LTEA) Assay for solute carrier (SLCO1B1) using HepaRG (AID 2283530); conditions: mRNA level, 48 h; actives raise or lower the signal
Method in brief: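 HepaRG, serum-free induction medium, 48 h dosing, 8-pt half-log from 100 uM, 0.5% DMSO vehicle, duplicates. Readout: SLCO1B1 mRNA, qRT-PCR, ACTB/GAPDH/POLR2A normalization; up or down fit vs DMSO.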

[10] = read-out: sulfotransferase 2A1 (SULT2A1), SULT2A1 (gene 6822); test: LTEA_HepaRG_SULT2A1: Life Technologies and Expression Analysis (LTEA) Assay for sulfotransferase 2A1 (SULT2A1) using HepaRG (AID 2283531); conditions: mRNA level, 48 h; actives raise or lower the signal
Method in brief: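 Transcript levels of SULT2A1, quantified by qRT-PCR and normalized to three housekeeping genes, serve as the readout. Human HepaRG cultures receive test chemicals for 48 h at up to 100 uM in half-log steps, with 0.5% DMSO vehicle.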

[11] = read-out: Transforming Growth Factor (TGFA), TGFA (gene 7039); test: LTEA_HepaRG_TGFA: Life Technologies and Expression Analysis (LTEA) Assay for Transforming Growth Factor (TGFA) using HepaRG (AID 2283532); conditions: mRNA level, 48 h; actives raise or lower the signal
Method in brief: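 qRT-PCR read-out of TGFA transcript, normalized to three housekeeping genes, fitted bidirectionally against 0.5% DMSO baseline. Human HepaRG cultures received chemicals for 48 h at eight half-log concentrations, top 100 uM.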

[12] = read-out: Tumor necrosis factor receptor 1 (TNFRSF1A), TNFRSF1A (gene 7132); test: LTEA_HepaRG_TNFRSF1A: Life Technologies and Expression Analysis (LTEA) Assay for Tumor necrosis factor receptor 1 (TNFRSF1A) using HepaRG (AID 2283535); conditions: mRNA level, 48 h; actives raise or lower the signal
Method in brief: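 Read-out is TNFRSF1A transcript level by TaqMan qRT-PCR, normalized to three housekeeping genes, scored as gain or loss of signal versus 0.5% DMSO. Human HepaRG cells received test chemicals for 48 h at up to 100 uM (half-log series).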

[13] = read-out: Thyroid Hormone Responsive (THRSP), THRSP (gene 7069); test: LTEA_HepaRG_THRSP: Life Technologies and Expression Analysis (LTEA) Assay for Thyroid Hormone Responsive (THRSP) using HepaRG (AID 2283536); conditions: mRNA level, 48 h; actives raise or lower the signal
Method in brief: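 qRT-PCR read-out (Fluidigm TaqMan), housekeeping-normalized (ACTB/GAPDH/POLR2A). HepaRG, 48 h chemical exposure, 8-pt half-log series from 100 uM in 0.5% DMSO, duplicates. Bidirectional curve fit vs 0.5% DMSO baseline.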

[14] = read-out: UDP glucuronosyltransferase (UGT1A1), UGT1A1 (gene 54658); test: LTEA_HepaRG_UGT1A1: Life Technologies and Expression Analysis (LTEA) Assay for UDP glucuronosyltransferase (UGT1A1) using HepaRG (AID 2283538); conditions: mRNA level, 48 h; actives raise or lower the signal
Method in brief: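 mRNA induction or loss of UGT1A1, by TaqMan qRT-PCR, in duplicate HepaRG wells after 48 h exposure to half-log dilutions topping at 100 uM; DMSO (0.5%) served as baseline.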

[15] = read-out: UDP glucuronosyltransferase (UGT1A6), UGT1A6 (gene 54578); test: LTEA_HepaRG_UGT1A6: Life Technologies and Expression Analysis (LTEA) Assay for UDP glucuronosyltransferase (UGT1A6) using HepaRG (AID 2283539); conditions: mRNA level, 48 h; actives raise or lower the signal
Method in brief: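 HepaRG, 48 h post-plating switch to serum-free induction medium; chemical 48 h, 100 uM top, half-log x8, duplicate, 0.5% DMSO. Phenobarbital 1mM induction control. UGT1A6 mRNA by TaqMan qRT-PCR; gain/loss fit vs DMSO.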

[16] = read-out: X-box binding protein 1 (XBP1), XBP1 (gene 7494); test: LTEA_HepaRG_XBP1: Life Technologies and Expression Analysis (LTEA) Assay for X-box binding protein 1 (XBP1) using HepaRG (AID 2283540); conditions: mRNA level, 48 h; actives raise or lower the signal
Method in brief: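 Transcript levels of XBP1, measured by qRT-PCR and normalised to three housekeeping genes, were fitted bidirectionally relative to 0.5% DMSO controls. Human HepaRG cells received eight-point half-log dilutions from 100 uM for 48 h.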

[17] = LTEA_HepaRG_LDH_cytotoxicity: Cytotoxicity Assessment in the Life Technologies and Expression Analysis (LTEA) Assay (AID 2283563; active = hit-call score of the fitted dose curve at least 0.9, where 1 is the maximum;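 as to AC50: LDH activity released into spent culture medium as a marker of cell death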)
Method in brief: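 Cells were thawed and plated for 48 h. Medium was then replaced with serum-free induction medium. Chemicals (8 half-log points, maximum 100 uM, 0.5% DMSO) were added in duplicate for 48 h, after which spent medium was assayed for LDH.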

TIMP1, TIMP1 (gene 7076) = test: LTEA_HepaRG_TIMP1: Life Technologies and Expression Analysis (LTEA) Assay for TIMP1 using HepaRG (AID 2283534); conditions: mRNA level, 48 h; actives raise or lower the signal
Method in brief: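 Readout is TIMP1 mRNA level measured by qRT-PCR and normalized to three housekeeping genes. Human HepaRG cells were treated for 48 h in duplicate at eight concentrations up to 100 uM (0.5% DMSO); gain or loss fitted against DMSO.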

[18] = read-out: Cellular tumor antigen p53 (Homo sapiens) (UniProt P04637); test: LTEA_HepaRG_TP53: Life Technologies and Expression Analysis (LTEA) Assay for Tumor Protein P53 (TP53) using HepaRG (AID 2283537); conditions: mRNA level, 48 h; actives raise or lower the signal
Method in brief: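 Gain or loss of TP53 mRNA signal is scored relative to 0.5% DMSO after 48 h chemical treatment of HepaRG liver cells, tested in duplicate at eight half-log concentrations up to 100 uM.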

[19] = read-out: Transforming Growth Factor (TGFB1), TGFB1 (gene 7040); test: LTEA_HepaRG_TGFB1: Life Technologies and Expression Analysis (LTEA) Assay for Transforming Growth Factor (TGFB1) Transporter using HepaRG (AID 2283533); conditions: mRNA level, 48 h; actives raise or lower the signal
Method in brief: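 HepaRG, 48 h post-plating, switched to serum-free induction medium; chemicals 100 uM top, half-log, 8 pts, 0.5% DMSO, dup; 48 h exposure; RNA → Fluidigm TaqMan qRT-PCR; norm ACTB/GAPDH/POLR2A; bidirectional fit vs DMSO.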

Measured: AC50

Sequence of Signal transducer and activator of transcription 3 (Homo sapiens) (P40763 whole entry, looked up): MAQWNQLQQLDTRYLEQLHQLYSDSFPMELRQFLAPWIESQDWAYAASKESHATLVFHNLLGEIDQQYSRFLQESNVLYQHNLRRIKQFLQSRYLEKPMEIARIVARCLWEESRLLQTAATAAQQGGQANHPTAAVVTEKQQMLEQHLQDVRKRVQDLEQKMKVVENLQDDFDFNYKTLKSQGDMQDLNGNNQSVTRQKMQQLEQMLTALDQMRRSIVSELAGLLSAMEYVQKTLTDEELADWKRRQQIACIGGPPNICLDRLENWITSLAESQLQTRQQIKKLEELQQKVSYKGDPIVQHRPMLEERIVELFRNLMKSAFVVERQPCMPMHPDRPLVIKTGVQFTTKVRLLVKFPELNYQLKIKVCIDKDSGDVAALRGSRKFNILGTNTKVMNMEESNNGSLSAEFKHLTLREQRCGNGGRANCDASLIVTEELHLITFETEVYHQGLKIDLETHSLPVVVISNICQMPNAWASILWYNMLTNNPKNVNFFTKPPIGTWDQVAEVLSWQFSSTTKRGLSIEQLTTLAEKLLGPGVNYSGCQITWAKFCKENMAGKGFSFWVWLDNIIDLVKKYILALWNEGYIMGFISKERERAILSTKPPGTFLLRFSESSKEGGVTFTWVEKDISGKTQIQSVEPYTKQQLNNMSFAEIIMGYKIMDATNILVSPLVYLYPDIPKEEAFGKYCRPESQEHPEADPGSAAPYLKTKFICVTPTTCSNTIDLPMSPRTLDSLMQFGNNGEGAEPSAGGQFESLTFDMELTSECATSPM
Sequence of Nuclear factor erythroid 2-related factor 2 (Homo sapiens) (Q16236 whole entry, looked up): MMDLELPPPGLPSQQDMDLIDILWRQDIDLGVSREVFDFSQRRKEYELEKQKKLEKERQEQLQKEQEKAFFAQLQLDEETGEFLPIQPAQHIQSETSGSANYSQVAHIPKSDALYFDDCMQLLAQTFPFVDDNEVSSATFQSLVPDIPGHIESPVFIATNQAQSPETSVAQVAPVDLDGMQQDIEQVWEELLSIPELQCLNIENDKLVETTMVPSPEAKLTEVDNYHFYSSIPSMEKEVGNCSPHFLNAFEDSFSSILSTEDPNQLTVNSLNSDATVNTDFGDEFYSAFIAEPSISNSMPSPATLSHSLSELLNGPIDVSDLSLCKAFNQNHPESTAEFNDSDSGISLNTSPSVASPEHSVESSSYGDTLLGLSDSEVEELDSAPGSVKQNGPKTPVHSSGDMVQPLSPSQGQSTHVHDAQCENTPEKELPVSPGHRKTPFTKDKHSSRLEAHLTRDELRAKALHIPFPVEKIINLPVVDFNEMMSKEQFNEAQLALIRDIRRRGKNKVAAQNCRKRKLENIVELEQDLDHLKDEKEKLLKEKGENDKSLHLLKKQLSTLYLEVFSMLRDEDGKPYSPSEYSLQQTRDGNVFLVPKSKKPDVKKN
Sequence of Cellular tumor antigen p53 (Homo sapiens) (P04637 whole entry, looked up): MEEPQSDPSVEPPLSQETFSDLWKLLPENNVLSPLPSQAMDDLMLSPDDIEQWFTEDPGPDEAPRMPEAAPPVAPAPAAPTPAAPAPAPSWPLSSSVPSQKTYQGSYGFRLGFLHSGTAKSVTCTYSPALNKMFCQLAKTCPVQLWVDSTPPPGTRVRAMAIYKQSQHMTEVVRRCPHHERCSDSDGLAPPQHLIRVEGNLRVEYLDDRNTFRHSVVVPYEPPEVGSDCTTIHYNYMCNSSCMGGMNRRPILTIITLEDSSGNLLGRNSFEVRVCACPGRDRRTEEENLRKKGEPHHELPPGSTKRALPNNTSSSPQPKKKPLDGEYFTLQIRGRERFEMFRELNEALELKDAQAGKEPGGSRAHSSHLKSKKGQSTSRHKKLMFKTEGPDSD

C[C@]12CC[C@@H]3c4ccc(O)cc4CC[C@H]3[C@@H]1CCC2=O
active: [3] 33.3 µM | [14] 5.13 µM
not listed: TIMP1, TIMP1 (gene 7076) | [18] | [19]
inactive: all other assays above

CC1=CC(=O)/C(=C(/C)O)C(=O)O1
not listed: [19]
inactive: all other assays above

Clc1cc(Cl)c2c(c1)N=C1CCCCCN1C2
active: [4] 12.6 µM
not listed: [14] | TIMP1, TIMP1 (gene 7076)
inactive: all other assays above

O=CCCCC=O
not listed: [13] | TIMP1, TIMP1 (gene 7076)
inactive: all other assays above

NCc1cccc(C2CCN(C(=O)c3ccc(C#Cc4ccccc4F)o3)CC2)c1
active: [3] 92.6 µM | [4] 64.9 µM | [9] 88.5 µM | [10] 92.9 µM | [12] 91.9 µM | [15] 93.1 µM | [17] 81.4 µM
not listed: [13] | [14] | TIMP1, TIMP1 (gene 7076) | [19]
inactive: all other assays above

Oc1ccccc1
not listed: [13]
inactive: all other assays above
